# From PubChem BioAssay AID2587 (National Center for Advancing Translational Sciences (NCATS), 2010)
# Calls of active or inactive are those of the source. The call rests on the fitted dose curve; in most records, active means well fitted curve in the direction sought with a large enough effect; inactive means no such curve, though single readings can be large or run the other way.
# Target: Lysosomal acid glucosylceramidase (Homo sapiens) (UniProt P04062)
# Assay: qHTS Assay for Inhibitors and Activators of N370S glucocerebrosidase as a Potential Chaperone Treatment of Gaucher Disease: Chaperone Activity in Gauche Fibroblasts After Multi-day Incubation with Compound
# Conditions: GC immunofluorescence, 5 days
# Description: NIH Chemical Genomics Center [NCGC] NIH Molecular Libraries Probe Production Centers Network [MLPCN] MLPCN Grant: MH086442-01 Assay Submitter (PI): Wei Zheng Glucocerebrosidase (GC) catalyzes the hydrolysis of beta-glucocerebroside to glucose and ceramide in lysosomes. Mutations in the glucocerebrosidase gene result in Gaucher disease, an autosomal recessive lysosomal storage disorder. Many of the mutations encountered in patients with Gaucher disease are missense alterations that may cause misfolding, decreased stability and/or mistrafficking of this lysosomal protein. […] These inhibitors include iminosugar analogs and three non-iminosugar inhibitors identified from a previous HTS of 62,000 compounds with the wild type recombinant enzyme. However, the enhancement of enzyme activity by the chaperone action of an enzyme inhibitor must be balanced against the direct inhibition of the enzyme. An enzyme activator could also function as a chaperone by binding to the enzyme and helping to correct its misfolding and mistrafficking. […] This assay attempts to quantitate translocated glucocerebrosidase protein in patient-derived fibroblasts following extended compound incubation. […]
# NCGC Assay Protocol Summary: 1. […] Visualized using a fluorescence microscope and the intensity of fluorescence in the selected areas were calculated. […]
# Lysosomal acid glucosylceramidase (Homo sapiens), sequence (P04062 whole entry N409S): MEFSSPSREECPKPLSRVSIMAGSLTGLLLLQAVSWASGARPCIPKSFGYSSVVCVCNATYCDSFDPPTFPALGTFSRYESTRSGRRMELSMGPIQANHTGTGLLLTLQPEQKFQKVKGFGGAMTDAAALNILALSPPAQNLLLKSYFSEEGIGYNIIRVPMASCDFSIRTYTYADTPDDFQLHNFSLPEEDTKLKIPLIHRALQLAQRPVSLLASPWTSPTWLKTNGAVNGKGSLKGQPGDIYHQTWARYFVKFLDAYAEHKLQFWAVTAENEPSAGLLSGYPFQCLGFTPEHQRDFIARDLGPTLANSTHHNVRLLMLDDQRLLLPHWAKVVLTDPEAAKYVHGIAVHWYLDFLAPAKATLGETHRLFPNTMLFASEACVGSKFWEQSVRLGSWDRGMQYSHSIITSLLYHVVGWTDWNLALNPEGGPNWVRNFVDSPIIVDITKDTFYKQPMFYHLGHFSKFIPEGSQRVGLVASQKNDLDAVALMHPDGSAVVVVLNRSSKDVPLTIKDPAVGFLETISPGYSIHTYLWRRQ
row,Compound,Potency
1,O=S(=O)(c1ccc2ccccc2c1)N1CCN(c2nc(-c3cccs3)nc3ccccc23)CC1,501 nM (active)
2,S=C(NCCCc1cnc[nH]1)NCCCN(Cc1ccc(Cl)c(Cl)c1)c1ccc(Br)cn1,316 nM (active)
